AMA1-RON2 inh – AMA1-RON2 (P. falciparum) interaction inhibition | AlphaScreen AMA1-biotinylated RON2 peptide binding | Potency, µM (top dose mostly 58.2 µM), most hits filed as inhibitors | hit rate 0.2% among 360,000 | AID 720542; also: nearly all actives have a fitted effect of over 45% in size
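AMA1 (3D7) with his tag at 25 nM final met compounds first, then biotinylated RON2 peptide at 25 nM; detection used donor plus acceptor beads, 10 µg/mL apiece, read by AlphaScreen after 30 min at room temperature.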
HCV inh – blocks hepatitis C virus; Potency, µM (titrated, usually from 41.8 µM), hits mostly inhibitors; Huh7.5.1 HCVcc-Cre infection, luciferase reporter, 44 h; hit rate 3.4% among 340,000; AID 651820
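Whole-lifecycle infectious HCVcc-Cre system; cells 1,000/well, compound then virus (~0.5 moi) added 4 h after plating, 44 h culture. Luciferase read 15 sec following 15 min substrate incubation, room temp.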
Pf growth 48h – inhibits P. falciparum growth in the first generation, 48 h; Potency, µM (series often up to 28.7 µM), most hits filed as inhibitors; P. falciparum luciferase growth in erythrocytes, 48 h; hit rate 5.9% among 310,000
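A one-generation exposure of luciferase-tagged malaria parasites in RPMI 1640/Albumax erythrocyte culture, 37 C and 5% CO2. Inhibition is inferred from decreased luminescence after adding detection reagent.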
SARS PLpro yeast – blocks SARS-CoV papain-like protease in a yeast assay; S. cerevisiae expressing SARS-CoV PLpro, growth rescue; Potency, µM (highest dose often 32.9 µM), most hits filed as activators; hit rate 0.19% among 330,000; AID 485353; calls by dose curve; also: nearly all actives have a fitted effect of over 55% in size
NS1 inh – inhibitors of influenza NS1 protein function; hit rate 0.4% among 270,000; AID 2326; Potency, µM (series often up to 46.1 µM); calls by dose curve; also: actives are rising curves; nearly all actives have a fitted effect of over 50% in size
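Read-out: OD600 growth recovery of NS1-expressing budding yeast. Cells grown overnight at 30C in -URA glucose medium, washed, resuspended and diluted 1:100 in 2% galactose assay medium, pH 6.0. Same strain lacking NS1 served as positive control.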
Pf growth 96h – P. falciparum growth inhibition at 96 hour, primary screen for plastid delayed-death inhibitors. P. falciparum luciferase reporter growth, 96 h. Potency, µM (doses to about 28.7 µM), hits mostly inhibitors. hit rate 6.9% among 320,000. AID 504834
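Cell-based qHTS: luciferase-tagged P. falciparum in erythrocytes (2% hematocrit, 0.05% parasitemia final) incubated with compounds for 96 hours, 37 C, 5% CO2; luciferase detection reagent then added and luminescence measured.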
Hits are given with their value; [ ] = remark or other dose. An excerpt weighted towards active compounds, which were near 12% of everything screened. Unless noted, calls follow the shape of the dose curve; as a rule, active = well fitted curve in the direction sought with a large enough effect; inconclusive = small, poorly fitted or top-dose-only effect, or another doubt; inactive = no such curve, though single readings can be large; an effect the other way counts as inactive or inconclusive.

`CC(=O)C1C(=O)c2c(cccc2[N+](=O)[O-])C1=Nc1cccc(Cl)c1` (configuration not stated) gave AMA1-RON2 inh inactive, HCV inh inconclusive, Pf growth 48h 1.5µM, SARS PLpro yeast inactive, NS1 inh inactive and Pf growth 96h inconclusive.
For CC(=O)Nc1ccc(NC(=O)c2ccc(CN3CCc4ccccc4C3)cc2)cc1 the results were AMA1-RON2 inh inactive, HCV inh inactive, Pf growth 48h inconclusive, SARS PLpro yeast inactive, NS1 inh inactive and Pf growth 96h 9.28µM.
Screening O=C(CCCn1c(SCC(=O)c2ccc(F)cc2)nc2ccccc2c1=O)NCc1ccccc1 returned AMA1-RON2 inh inactive, HCV inh inactive, SARS PLpro yeast inactive, NS1 inh inactive and Pf growth 96h 10µM.
CCOC(=O)c1c(NC(=O)C2COc3ccccc3O2)sc2c1CCN(Cc1ccccc1)C2 (configuration not stated) was read as AMA1-RON2 inh inactive, HCV inh inconclusive, Pf growth 48h 4.7µM, SARS PLpro yeast inactive, NS1 inh inactive and Pf growth 96h 2.3µM.
For C=CCN1CC[C@]23c4c5ccc(O)c4OC2C(O)CC[C@@]3(O)[C@H]1C5 (some centres not stated) the results were AMA1-RON2 inh inactive, HCV inh inactive and SARS PLpro yeast inactive.
Screening Cc1ccc(C(=N)c2ccccc2Cc2cccc3ccccc23)c2ccccc12 returned NS1 inh inactive.
`Cc1ccccc1S(=O)(=O)Oc1cccc2c(O)cccc12` gave AMA1-RON2 inh inactive, HCV inh inactive, Pf growth 48h inactive, SARS PLpro yeast inactive, NS1 inh inactive and Pf growth 96h inactive.
O=C(Nc1ccccc1NC(=O)c1ccccc1Cl)c1ccccc1Cl was read as AMA1-RON2 inh inactive, HCV inh inactive, Pf growth 48h inconclusive, SARS PLpro yeast inactive, NS1 inh inactive and Pf growth 96h 15µM.
For C[C@@]12CCC=C[C@H]1[C@H](c1ccc3ccccc3c1)N(Cc1ccccc1)C2=O the results were AMA1-RON2 inh inactive, HCV inh inconclusive, Pf growth 48h inconclusive, SARS PLpro yeast inactive, NS1 inh inactive and Pf growth 96h 9.3µM.
Screening COc1cc(CC2COC(c3ccc(O)c(OC)c3)C2COC(C)=O)ccc1O (configuration not stated) returned AMA1-RON2 inh inconclusive, HCV inh inactive, Pf growth 48h inactive, SARS PLpro yeast inactive, NS1 inh inactive and Pf growth 96h 10.4µM.
`O=C(Nc1c(F)cc(F)cc1F)c1cccn(Cc2ccccc2)c1=O` gave AMA1-RON2 inh inactive, HCV inh inactive, Pf growth 48h inactive, SARS PLpro yeast inactive and Pf growth 96h inactive.
`CC1(C(=O)Nc2cccnc2)Cc2c(-c3cccc(C(F)(F)F)c3)ccnc2O1` (configuration not stated) gave AMA1-RON2 inh inactive.
For CCOC(=O)c1ccc(N2CCN(C(C)=O)CC2)c(NC(=O)c2cccnc2)c1 the results were AMA1-RON2 inh inactive, HCV inh inactive, Pf growth 48h inactive, SARS PLpro yeast inactive, NS1 inh inactive and Pf growth 96h inactive.
`CNC(=O)C1CC(=O)N(Cc2ccc3c(c2)OCO3)C(=Nc2ccc(OC)cc2)S1` (configuration not stated) gave AMA1-RON2 inh inactive, HCV inh inactive, Pf growth 48h inconclusive, SARS PLpro yeast inactive, NS1 inh inactive and Pf growth 96h inconclusive.
Screening Cc1ccc(C2C3=C(CC(C)(C)CC3=O)NC3=C2C(=O)c2ccccc23)cc1 (configuration not stated) returned AMA1-RON2 inh inconclusive, HCV inh inconclusive, Pf growth 48h 5.2µM, SARS PLpro yeast inactive, NS1 inh inconclusive and Pf growth 96h 1.9µM.
COc1cccc(C(=O)OCC(=O)NCCCc2ccccc2)c1 was read as AMA1-RON2 inh inactive, HCV inh inactive, SARS PLpro yeast inactive, NS1 inh inactive and Pf growth 96h inactive.
Screening O=C(Nc1ccc2nc3n(c(=O)c2c1)CCCCC3)c1c(F)ccc([N+](=O)[O-])c1F returned AMA1-RON2 inh inactive, HCV inh 14µM, Pf growth 48h inconclusive, SARS PLpro yeast inactive, NS1 inh inactive and Pf growth 96h inconclusive.
`OC1(C#CCN2CCOCC2)CCCCC1` gave AMA1-RON2 inh inactive, HCV inh inactive, Pf growth 48h inactive, SARS PLpro yeast inactive and Pf growth 96h inactive.
For Cc1c(-n2c(SCC(=O)C(C)(C)C)nc3ccccc3c2=O)c(=O)n(-c2ccccc2)n1C the results were AMA1-RON2 inh inactive, HCV inh inactive, Pf growth 48h inconclusive, SARS PLpro yeast inactive and Pf growth 96h inactive.
`COc1ccc2nc(C)cc(N3CCN(c4ccccc4)CC3)c2c1` gave AMA1-RON2 inh inconclusive, HCV inh 22µM, Pf growth 48h 13µM, SARS PLpro yeast inactive, NS1 inh inactive and Pf growth 96h 9.3µM.
`C(#CCN1CCCC1)CC(c1ccccc1)c1ccccc1` gave AMA1-RON2 inh inactive, HCV inh inconclusive, Pf growth 48h inconclusive, SARS PLpro yeast inactive, NS1 inh inactive and Pf growth 96h inactive.
`O=C(C[n+]1ccc2ccccc2c1)c1ccccc1` gave AMA1-RON2 inh inactive, HCV inh inactive, Pf growth 48h inconclusive, SARS PLpro yeast inactive, NS1 inh inactive and Pf growth 96h 9.3µM.
For CCN1/C(=C/c2cc[n+](CCCS(=O)(=O)[O-])c3ccccc23)Sc2ccccc21 the results were AMA1-RON2 inh inactive, HCV inh inactive, Pf growth 48h inactive, SARS PLpro yeast inactive and Pf growth 96h inactive.
For Cc1noc(C)c1-c1ccc2ncnc(NCc3cccc(-c4ccccc4)c3)c2c1 the results were Pf growth 48h inconclusive, SARS PLpro yeast inactive and Pf growth 96h 3.7µM.
Screening Cc1ccc(C(=O)NC(=S)NCCCN2CCOCC2)cc1 returned AMA1-RON2 inh inactive, HCV inh inactive, Pf growth 48h inactive, SARS PLpro yeast inactive, NS1 inh inactive and Pf growth 96h inactive.
`CCN(CC)S(=O)(=O)c1ccc2c(c1)c(=O)c(C(=O)NCc1ccco1)cn2C` gave AMA1-RON2 inh inactive, HCV inh inactive, Pf growth 48h inactive, SARS PLpro yeast inactive and Pf growth 96h inactive.
COc1ccccc1NS(=O)(=O)c1cc(NC(=O)CCc2nc3ccccc3c(=O)[nH]2)ccc1C was read as AMA1-RON2 inh inactive, HCV inh inconclusive, Pf growth 48h inconclusive, SARS PLpro yeast inactive and Pf growth 96h 10µM.

Screening data: PubChem BioAssay, National Center for Advancing Translational Sciences (NCATS)
